# Test results published in PubChem BioAssay (EPA / NIEHS).
# Calls of active or inactive are those of the source. Rule for the calls: active = hit-call score of the fitted dose curve at least 0.9, where 1 is the maximum; inactive = score below 0.9.
# Read-out: Interleukin-8 (IL8), CXCL8 (gene 3576)
# Assay: BSK_hDFCGF_IL8: BioMAP Diversity Plus: hDFCGF Assay for Interleukin-8 (IL8) Biomarker Activity (AID 2283058)
# Details: primary human foreskin fibroblasts; actives raise or lower the signal
# Protocol: BSK_hDFCGF is a cell-based, multiplexed-readout assay that uses foreskin fibroblast, a human skin primary cell, with measurements taken at 24 hours after chemical dosing in a 96-well plate.BSK_hDFCGF_IL8 is an assay component measured in the BSK_hDFCGF assay. It measures IL-8 antibody related to regulation of gene expression using ELISA technology.Data from the assay component BSK_hDFCGF_IL8 was analyzed into 1 assay endpoint. This assay endpoint, BSK_hDFCGF_IL8, was analyzed with bidirectional fitting relative to DMSO as the negative control and baseline of activity. Using a type of binding reporter, gain or loss-of-signal activity can be used to understand changes in the signaling as they relate to the gene CXCL8. Furthermore, this assay endpoint can be referred to as a primary readout, because this assay has produced multiple assay endpoints where this one serves a signaling function. To generalize the intended target to other relatable targets, this assay endpoint is annotated to the cytokine intended target family, where the subfamily is interleukins.
# The levels of cell surface (or secreted, indicated by the prefix "s") biomarker endpoints were measured by ELISA. Overt cytotoxicity to cells in confluent adherent cultures (all systems other than the BT system) was assessed by measuring total protein levels using sulforhodamine B (SRB) staining in parallel cultures at the time of biomarker measurements, indicated as SRB endpoints. For proliferation assays for adherent cell types, individual cell types are cultured at sub-confluence and relative cell numbers quantified by SRB staining at time points optimized for each system (48 h: 3C and CASM3C systems; 72 h: BT and HDF3CGF systems; 96 h: SAg system). SRB was performed by staining cells with 0.1% SRB after fixation with 10% TCA and reading wells at 560 nm.Viability and proliferation of PBMC (T cells) was quantified by Alamar Blue reduction for the SAg and BT systems. For PBMC viability (referred to as PBMC Cytotoxicity within the assay endpoint names), cells were plated (75,000/well in a 96-well plate) and then chemical samples added for 1 h before addition of activators, SEB and TSST-1 (20 ng/mL final concentration each). Cells were incubated for 90 h. Then, Alamar Blue (20 uL/well) (Invitrogen, Cat DAL1100) was added for 6 h, and the plates were read with a fluorescence microplate reader at 546/580 nm (excitation/emission). For PBMC proliferation, cells were plated and activated as above but incubated for only 16 h prior to addition of Alamar Blue. Plates were read after 6 h.
Compound,outcome,AC50
CC1(c2ccc(Oc3ccccc3)cc2)OC(=O)N(Nc2ccccc2)C1=O (stereo not given),inactive,–
CC(C)N(C(=O)COc1nnc(C(F)(F)F)s1)c1ccc(F)cc1,inactive,–
CNC(=O)CSP(=S)(OC)OC,inactive,–
Cc1cc(C)nc(NC(=O)NS(=O)(=O)c2ccccc2C(=O)OC2COC2)n1,inactive,–
CCCN(CCOc1c(Cl)cc(Cl)cc1Cl)C(=O)n1ccnc1,inactive,–
C[C@H]1[C@H](c2ccc(Cl)cc2)SC(=O)N1C(=O)NC1CCCCC1,inactive,–
O=[N+]([O-])c1c(Cl)c(Cl)c(Cl)c(Cl)c1Cl,inactive,–
CNC(=O)Oc1ccccc1OC(C)C,inactive,–
CC(C)(C)C(O)C(Oc1ccc(Cl)cc1)n1cncn1 (stereo not given),inactive,–
ClC1C(Cl)C(Cl)C(Cl)C(Cl)C1Cl (stereo not given),inactive,–
O=C(O)C(F)(F)C(F)(F)C(F)(F)C(F)(F)C(F)(F)C(F)(F)C(F)(F)F,inactive,–
COP(=S)(OC)Oc1ccc(SC)c(C)c1,inactive,–
CCC(C)Nc1c([N+](=O)[O-])cc(C(C)(C)C)cc1[N+](=O)[O-] (stereo not given),inactive,–
CNC(=O)Oc1cccc(N=CN(C)C)c1,inactive,–
N#Cc1c(Cl)c(Cl)c(Cl)c(C#N)c1Cl,–,1.1 µM (active)
O=C(O)COc1ccc(Cl)cc1Cl,inactive,–
COP(=S)(OC)Oc1ccc([N+](=O)[O-])cc1,inactive,–
O=[N+]([O-])/N=C1\NCCN1Cc1ccc(Cl)nc1,inactive,–
[2H]C1([2H])[n+]2ccccc2-c2cccc[n+]2C1([2H])[2H],inactive,–
CN1CSC(=S)N(C)C1,inactive,–

Compound,outcome,AC50
CCOCN(C(=O)CCl)c1c(C)cccc1CC,inactive,–
COC(=O)c1ccccc1S(=O)(=O)NC(=O)Nc1nc(C)nc(OC)n1,inactive,–
CC[C@H](C)[C@H]1O[C@]2(C=C[C@@H]1C)C[C@@H]1C[C@@H](C/C=C(\C)[C@@H](O[C@H]3C[C@H](OC)[C@@H](O[C@H]4C[C@H](OC)[C@@H](O)[C@H](C)O4)[C@H](C)O3)[C@@H](C)/C=C/C=C3\CO[C@@H]4[C@H](O)C(C)=C[C@@H](C(=O)O1)[C@]34O)O2 (tested in a mixture with another compound),–,9.73 µM (active)
Clc1ccccc1-c1nnc(-c2ccccc2Cl)nn1,inactive,–
COc1cc(OC)nc(NC(=O)NS(=O)(=O)c2cc(NC=O)ccc2C(=O)N(C)C)n1,inactive,–
Oc1ccc(Cl)cc1Cc1ccccc1,–,31.3 µM (active) [middle of 7 runs]
O=C1c2ccccc2C(=O)N1SC(Cl)(Cl)Cl,inactive,–
COc1nn(CSP(=S)(OC)OC)c(=O)s1,inactive,–
CC(C)OC(=O)Nc1cccc(Cl)c1,inactive,–
O=S(=O)(O)C(F)(F)C(F)(F)C(F)(F)C(F)(F)C(F)(F)C(F)(F)C(F)(F)C(F)(F)F,inactive,–
N#CN,inactive,–
CNC(=O)/C=C(\C)OP(=O)(OC)OC,inactive,–
COC(=O)c1ccccc1S(=O)(=O)NC(=O)N(C)c1nc(C)nc(OC)n1,inactive,–
COC(=O)c1ccccc1CS(=O)(=O)NC(=O)Nc1nc(OC)cc(OC)n1,inactive,–
CCOc1nc(NC)nc(NC(=O)NS(=O)(=O)c2ccccc2C(=O)OC)n1,inactive,–
Oc1cc(Cl)ccc1Oc1ccc(Cl)cc1Cl,–,30 µM (active) [middle of 4 runs]
CCN(CC)C(=O)SCc1ccc(Cl)cc1,inactive,–
CC1(C)C(C=C(Cl)Cl)C1C(=O)OC(C#N)c1ccc(F)c(Oc2ccccc2)c1 (stereo not given),inactive,–
Cc1[nH]c(=O)n(C(C)(C)C)c(=O)c1Cl,inactive,–
OCCOc1ccccc1,inactive,–
